According to PubChem BioAssay (EPA / NIEHS):
Values joined by “and” are separate entries in the source; they are usually repeats but may differ in a detail not shown here. Identical values can stand only once. Inconclusive results are not listed. A structure can be active in one record and inactive in another. Active and inactive are the calls of the source. How the source made its calls, unless noted: active means hit-call score of the fitted dose curve at least 0.9, where 1 is the maximum; inconclusive means response in the unintended direction; inactive means score below 0.9.

What was measured:
[1] = read-out: X-box binding protein 1 (XBP1), XBP1 (gene 7494); test: LTEA_HepaRG_XBP1: Life Technologies and Expression Analysis (LTEA) Assay for X-box binding protein 1 (XBP1) using HepaRG (AID 2283540; active means hit-call score of the fitted dose curve at least 0.9, where 1 is the maximum; inactive means score below 0.9); conditions: mRNA level, 48 h; actives raise or lower the signal
How it was run: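 Human HepaRG monolayers receive test chemical for 48 h across an eight-point half-log series starting at 100 uM. XBP1 mRNA gain or loss is scored against DMSO by qRT-PCR.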

[2] = LTEA_HepaRG_LDH_cytotoxicity: Cytotoxicity Assessment in the Life Technologies and Expression Analysis (LTEA) Assay (AID 2283563);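 on AC50: LDH activity released into spent culture medium as a marker of cell death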
How it was run: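 Human HepaRG hepatic cells are treated with test chemicals for 48 h at up to 100 uM in 0.5% DMSO. Cytotoxicity is scored from medium LDH against the vehicle control.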

[3] = TOX21_p53_BLA_p2_viability: Viability Assessment in the Tox21 HCT-116 p53 Agonism Beta-lactamase Assay, Phase 2 (AID 2283591);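 further: compound exposure lasted 16 h at 37 °C; actives lower the ATP signal meaning cytotoxicity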
How it was run: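 HCT-116 p53-bla cells (4000/well) rested 5 h at 37C, then received compounds in DMSO (217-fold dilution) for 16 h at 37C, 5% CO2. After the CCF4 read, CellTiter-Glo was added; ATP luminescence was read after 30 min at room temperature.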

[4] = molecular target: Cellular tumor antigen p53 (Homo sapiens) (UniProt P04637); test: TOX21_p53_BLA_p2_ratio: Tox21 HCT-116 p53 Agonism Beta-lactamase Assay, Ratio, Phase 2 (AID 2283592)
Cellular tumor antigen p53 (Homo sapiens), sequence (P04637 whole entry, looked up): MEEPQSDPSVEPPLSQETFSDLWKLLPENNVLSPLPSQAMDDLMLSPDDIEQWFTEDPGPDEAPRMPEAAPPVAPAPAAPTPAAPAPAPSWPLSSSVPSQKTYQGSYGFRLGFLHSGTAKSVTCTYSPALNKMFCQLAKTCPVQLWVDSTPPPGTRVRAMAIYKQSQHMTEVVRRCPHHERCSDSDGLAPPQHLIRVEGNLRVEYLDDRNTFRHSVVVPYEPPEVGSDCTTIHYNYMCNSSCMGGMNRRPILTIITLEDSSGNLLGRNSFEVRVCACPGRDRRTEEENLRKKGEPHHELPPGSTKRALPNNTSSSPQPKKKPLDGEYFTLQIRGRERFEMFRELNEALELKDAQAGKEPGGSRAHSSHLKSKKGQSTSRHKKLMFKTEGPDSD
How it was run: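 Cleaved-to-uncleaved substrate ratio (460 vs 530 nm) measured in HCT116 cells with an inducible beta-lactamase reporter linked to p53 activity. Compounds incubated 16 h at 37C before 2 h room-temperature CCF4-AM loading.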

[5] = TOX21_p53_BLA_p3_viability: Viability Assessment in the Tox21 HCT-116 p53 Agonism Beta-lactamase Assay, Phase 3 (AID 2283593);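 further: cells exposed to compound for 16 h before reading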
How it was run: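 HCT-116 cells (4000/well) rested 5 h at 37C, then got DMSO compounds by pin tool (217-fold dilution) for 16 h at 37C, 5% CO2. After the bla read, CellTiter-Glo was added and luminescence read at 30 min, room temperature.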

[6] = molecular target: Cellular tumor antigen p53 (Homo sapiens) (UniProt P04637); test: TOX21_p53_BLA_p3_ratio: Tox21 HCT-116 p53 Agonism Beta-lactamase Assay, Ratio, Phase 3 (AID 2283596)
How it was run: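 Cells were seeded at 4000/well, rested 5 h at 37C, then dosed with DMSO compound solutions (217-fold dilution) for 16 h. CCF4-AM substrate was loaded for 2 h at room temperature, and the 460/530 nm emission ratio was fitted for gain of signal versus DMSO.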

[7] = TOX21_p53_BLA_p4_viability: Viability Assessment in the Tox21 HCT-116 p53 Agonism Beta-lactamase Assay, Phase 4 (AID 2283597);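 further: hits lower the luminescence signal meaning cytotoxicity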
How it was run: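 Viability is taken as cellular ATP: after 16 h compound exposure of HCT116 cells and a 2 h room-temperature CCF4-AM substrate step, CellTiter-Glo reagent is added and luminescence is measured 30 min later.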

[8] = molecular target: Cellular tumor antigen p53 (Homo sapiens) (UniProt P04637); test: TOX21_p53_BLA_p5_ratio: Tox21 HCT-116 p53 Agonism Beta-lactamase Assay, Ratio, Phase 5 (AID 2283599)
How it was run: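 HCT-116 cells carrying a p53-inducible beta-lactamase reporter were seeded at 4000 cells/well and dosed after 5 h with compound in DMSO (217-fold dilution). After 16 h at 37C, CCF4-AM substrate was added for 2 h, and the 460/530 nm emission ratio was scored as gain-of-signal versus DMSO.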

[9] = TOX21_p53_BLA_p5_viability: Viability Assessment in the Tox21 HCT-116 p53 Agonism Beta-lactamase Assay, Phase 5 (AID 2283600)
How it was run: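 Viability is taken from cellular ATP content, measured by luciferase luminescence in the same wells after the beta-lactamase ratio read. Cells are seeded at 4000 per well and exposed to DMSO-dissolved compounds, diluted 217-fold, for 16 h.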

[10] = ATG_XTT_Cytotoxicity: Cytotoxicity Assessment in the Attagene TRANS-FACTORIAL HepG2 Assay (AID 2283584)
How it was run: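 Transfect HepG2 with GAL4-UAS reporter units, dose compound, incubate 24 h, then measure viable cell number by XTT. Fit concentration response against DMSO baseline.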

Measured: AC50

O=C(Nc1ccccc1)Nc1cnns1
active: [1] 50 µM | [2] 77.2 µM | [4] 64.1 µM
not listed: [9] | [10]
inactive: all other assays above

O=C1c2ccccc2C(=O)N1SC(Cl)(Cl)Cl
active: [4] 7.1 µM and 14.8 µM | [6] 6.49 µM and 23.1 µM | [8] 14.1 µM and 12.9 µM
not listed: [9] | [10]
inactive: all other assays above

CN1CSC(=S)N(C)C1
not listed: [10]
inactive: all other assays above

CC(C)N(C(=O)COc1nnc(C(F)(F)F)s1)c1ccc(F)cc1
inactive: [2] | [6] | [7] | [8] | [9]
active: [1] 28.5 µM

CC(C)OC(=O)Nc1cccc(Cl)c1
not listed: [3] | [9] | [10]
inactive: all other assays above

CCOCN(C(=O)CCl)c1c(C)cccc1CC
active: [2] 76 µM
not listed: [3] | [5] | [9]
inactive: all other assays above

CNC(=O)Oc1cccc(N=CN(C)C)c1
inactive: [1] | [7] | [8]

N#Cc1c(Cl)c(Cl)c(Cl)c(C#N)c1Cl
active: [1] 82.3 µM | [2] 50 µM | [3] 22.5 µM | [4] 15.7 µM | [5] 20.7 µM and 23.1 µM | [6] 815 nM and 77.5 µM | [7] 2.04 µM and 2.82 µM | [8] 85.4 µM and 17.1 µM | [9] 17.1 µM and 15.8 µM
inactive: [3] | [4]

CCS(=O)(=O)c1cccnc1S(=O)(=O)NC(=O)Nc1nc(OC)cc(OC)n1
inactive: [10]
